# Bioassay records deposited in PubChem by National Center for Advancing Translational Sciences (NCATS).
# Pf growth 96h: Primary qHTS for delayed death inhibitors of the malarial parasite plastid, 96 hour incubation; P. falciparum luciferase reporter growth, 96 h; 320,000 compounds, 6.9% hits; AID 504834, 2011; Potency, µM (top dose mostly 28.7 µM), usual class: inhibitors; active = well fitted inhibition curve with a large enough effect; inconclusive = small, poorly fitted or top-dose-only effect, or another doubt; inactive = no such curve, though single readings can be large or run the other way
#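 Parasite growth measured via integrated firefly luciferase reporter in P. falciparum. Infected erythrocytes at 2% hematocrit, 0.05% parasitemia final were treated 96 hours at 37 C under 5% CO2, and luminescence was read.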
# CHX counter: Cycloheximide Counterscreen for Small Molecule Inhibitors of Shiga Toxin. cell reporter, cycloheximide protein synthesis inhibition counterscreen. max response, %. 300,000 compounds, 12% hits. AID 2314, 2010; in the data active = max response mostly above about 13%, no sharp cut-off; inactive = mostly below about 14%; note: read at 38.3 µM for the half of the compounds with a filed dose
# SARS PLP yeast: qHTS of Yeast-based Assay for SARS-CoV PLP; S. cerevisiae expressing SARS-CoV PLpro, growth rescue; Potency, µM (top dose mostly 32.9 µM), usual class: activators; 330,000 compounds, 0.19% hits; AID 485353, 2010; note: nearly all actives have a fitted effect of over 55% in size
# Pf growth 48h: Primary qHTS for delayed death inhibitors of the malarial parasite plastid, 48 hour incubation | P. falciparum luciferase growth in erythrocytes, 48 h | Potency, µM (titrated, usually from 28.7 µM), hits mostly inhibitors | 310,000 compounds, 5.9% hits; active = well fitted inhibition curve with a large enough effect; inconclusive = small, poorly fitted or top-dose-only effect, or another doubt; inactive = no such curve, though single readings can be large or run the other way
#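 Here the parasites carry a stable luciferase gene and grow inside erythrocytes in Albumax-based RPMI medium with compound for one erythrocytic cycle. Activity is scored as loss of luminescent signal.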
# NS1 inh: qHTS Assay for Inhibitors of Influenza NS1 Protein Function; Potency, µM (series often up to 46.1 µM); 270,000 compounds, 0.4% hits; note: actives are rising curves; nearly all actives have a fitted effect of over 50% in size
#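 Read-out: OD600 growth recovery of NS1-expressing budding yeast. Cells grown overnight at 30C in -URA glucose medium, washed, resuspended and diluted 1:100 in 2% galactose assay medium, pH 6.0. Same strain lacking NS1 served as positive control.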
# Shiga inhibitor: A qHTS for Small Molecule Inhibitors of Shiga Toxin | inhibition, % at 38.7 µM | Vero cells, Shiga toxin protein synthesis inhibition reporter | AID 2315, 2010 | 290,000 compounds, 9.2% hits; in the data active = inhibition mostly above about 28%, no sharp cut-off; inactive = mostly below about 43%
# Numbers stand for hits; . = inactive; ? = inconclusive; / = no result shown; + = active, no number; [ ] = another dose, or the depositor's remark. A selection: hits, their analogues and other compounds. The true share with any hit is near 21%. Unless noted, calls come from the whole dose curve.
SMILES,Pf growth 96h,CHX counter,SARS PLP yeast,Pf growth 48h,NS1 inh,Shiga inhibitor
Cc1[nH]c2ccccc2c1/C=N/NC(=O)c1cc(C(C)(C)C)[nH]n1,.,12,.,?,.,.
CCSc1nnc(NC(=O)CCNS(=O)(=O)c2cc(Br)cnc2N)s1,9.3µM,.,.,?,.,.
CS(=O)(=O)N(CC(=O)N1CCCC1)c1ccccc1Br,?,.,.,.,.,/
OCCN(/C=N/c1nc(-c2ccc(Br)cc2)cs1)CCO,/,30,.,.,.,64
CCOc1ccc(C(C)=O)cc1CN1C(=O)NC(C)(C2CC2)C1=O (stereo not drawn),?,.,.,?,/,.
Cc1ccc(-c2ccc(=O)n(Cc3ccc(F)cc3)n2)cc1,.,.,.,.,.,.
O=C(CN1CCCC1)Nc1ccc(NC(=O)Nc2ccccc2Cl)cc1,?,25,.,.,.,.
C[n+]1ccc(/C=C/c2cccs2)cc1,2.3µM,.,.,2.9µM,.,.
CCOC(=O)c1c(C)[nH]c(C(=O)Nc2cc(OCC)c(N3CCOCC3)cc2OCC)c1C,15µM,/,.,2.9µM,/,/
Cc1nc(NCC2CCCO2)c2nnn(Cc3c(F)cccc3Cl)c2n1 (stereo not drawn),.,.,.,.,.,.
CC1(C)CC(N2CCOCC2)=CC(=[N+]2CCOCC2)C1,8.3µM,.,.,13µM,/,.
Cc1ccc(NC(=S)N/N=C/c2c(C)[nH]c3ccccc23)cc1,?,23,.,?,.,80
COc1cccc(-n2c(SCC(=O)N3CCCC3)nc3c([nH]c4ccccc43)c2=O)c1,/,/,/,/,.,/
Cn1c(=O)c2c(ncn2CC(O)CNc2cccc(Cl)c2)n(C)c1=O (stereo not drawn),.,.,.,.,.,.
COc1ccc(-c2nnc(SCC(=O)NC3CC3)o2)cc1,.,/,.,.,/,/
CCn1cc(C(=O)O)c(=O)c2cnc(N3CCN(C(=S)Nc4ccccc4C(F)(F)F)CC3)nc21,.,.,.,.,.,.
COc1cccc(CN2CC(C(=O)N(C)C3CCOCC3)CCC2=O)c1 (stereo not drawn),.,14.4,.,.,.,.
CCOC(=O)c1cnc2ccc(OC)cc2c1NCc1ccccc1,?,.,.,11.7µM,.,.
CCOC(=O)C1(CC2CCCCO2)CCN(Cc2cn[nH]c2-c2cccc(F)c2)CC1 (stereo not drawn),.,.,.,.,.,.
Cc1nc2cc(CC(=O)O)ccc2o1,.,.,.,.,.,.
O=C1CNC(=S)N1c1nc2ccccc2s1,?,29,.,.,.,82
Nc1ccc2oc3ccc(N)cc3c(=O)c2c1,.,38,.,/,.,.
Cc1ccsc1/C=N/NC(=O)c1cccnc1,.,9.9,.,.,.,.
CC(=O)COc1ccc2cc(-c3ccccc3)c(=O)oc2c1,.,42,.,.,.,73
CCc1ccc(C2CC(c3ccco3)=NN2S(C)(=O)=O)cc1 (stereo not drawn),.,45,.,.,.,83
SMILES,Pf growth 96h,CHX counter,SARS PLP yeast,Pf growth 48h,NS1 inh,Shiga inhibitor
CCOC(=O)c1cnc2c(OC)cccc2c1Oc1ccccc1,.,.,.,?,.,.
CCCCOc1ccc(/C=c2\sc3ncnn3c2=O)cc1,1.47µM,.,.,.,.,.
CCC(=O)Nc1ccc(N2CCN(Cc3ccccc3)CC2)cc1,.,.,.,?,.,.
CN1CCC(N(C)C(=O)c2ccccc2Nc2ccc(SC(F)F)cc2)CC1,.,.,.,.,.,.
C=CCn1c(NCc2ccc(OC)cc2)nc2ccccc21,?,18,.,.,.,40
O=C1C(Cl)=C(NC(=O)c2ccccc2)C(=O)C(Cl)=C1NC(=O)c1ccccc1,?,17.7,.,/,.,.
COc1cc(OC)c(NC(=O)c2csc(C)c2)cc1Cl,.,.,.,.,.,.
Cc1ccc(NC(=O)Nc2cnccn2)cc1Cl,.,23.2,.,.,/,70.0
CCCCCCSc1nsc(NC(=O)CCC)n1,?,.,.,.,.,.
